Laboratory results reported in PubChem BioAssay AID2567 (National Center for Advancing Translational Sciences (NCATS), 2010).
Inconclusive results are not listed. Calls of active or inactive are those of the source. The call rests on the fitted dose curve; in most records, active means well fitted antagonist curve with a large enough effect in the main read-out, with a control signal flat; inconclusive means small, poorly fitted or top-dose-only effect; inactive means no such curve, though single readings can be large or run the other way.

What follows are compounds tested against Neuropeptide S receptor (Homo sapiens) (UniProt Q6W5P4) (assay: Confirmation Concentration-Response Assay for Antagonists of the Neuropeptide S Receptor: Calcium Signal Transduction, SAR for Probe). Conditions: CHO-NPSR cells, NPS-induced calcium fluorescence, FDSS; series mostly up to 19.3 µM; activity change, negative = inhibition: at the top concentration.
Neuropeptide S receptor (Homo sapiens), sequence (Q6W5P4 whole entry, looked up): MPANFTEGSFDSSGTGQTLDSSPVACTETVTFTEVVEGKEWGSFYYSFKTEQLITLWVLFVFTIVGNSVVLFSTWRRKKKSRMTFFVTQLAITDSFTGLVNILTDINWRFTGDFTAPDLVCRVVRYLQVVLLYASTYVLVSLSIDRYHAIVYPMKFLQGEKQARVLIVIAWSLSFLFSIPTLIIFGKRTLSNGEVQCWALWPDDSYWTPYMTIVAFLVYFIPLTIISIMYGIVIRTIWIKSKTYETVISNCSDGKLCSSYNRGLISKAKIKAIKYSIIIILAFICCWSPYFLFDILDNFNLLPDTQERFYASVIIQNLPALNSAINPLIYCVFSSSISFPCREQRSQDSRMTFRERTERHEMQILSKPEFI
Excerpt: NIH Chemical Genomics Center [NCGC] NIH Molecular Libraries Probe Production centers Network [MLPCN] MLPCN Grant: X01-DA026210-01 Assay Submitter (PI): Heilig, Markus Alexander NCGC Assay Overview: Neuropeptide S receptor (NPSR), previously known as GPR154, is a recently de-orphanized G protein coupled receptor. Its endogenous ligand is the 20 amino acids peptide Neuropeptide S (NPS). […] NPS and its receptor are found in various tissues. Specifically they are highly expressed in brain areas that have been implicated in modulation of arousal, stress and anxiety. Central administration of NPS in mice produces an unusual profile of activity by inducing wakefulness and arousal, while at the same time suppressing anxiety. Therefore, NPSR may represent a novel drug target for the treatment of sleep and anxiety disorders. To identify NPSR antagonists, we developed a cell-based assay with transfected NPS receptor. NPS can stimulate the production of cAMP as well as release intracellular calcium in Chinese hamster ovary cells stably expressing NPS receptor. This change in intracellular calcium can be detected using a calcium indicator dye on a calcium imaging plate reader system (FDSS).
NCGC Assay Protocol Summary: A Chinese hamster ovary (CHO) cell line stably expressing the NPS receptor (CHO-NPSR) was obtained from Dr. Heilig lab at NIAAA and maintained in F-12 Kaighn's media (Invitrogen, Carlsbad, CA, 21127) supplemented with 10 % FBS, 100 units/ml penicillin, 100 ug/ml streptomycin and 250 ug/ml geneticin at 37C, 5% CO2 in a humidified atmosphere. Before the assay, aliquots of cells were frozen and stored at -135C. The assay was performed on a FDSS-7000 kinetic plate reader in 1536-well format. For both agonist (1-220s) and antagonist (221-400s) phases, the maximums of kinetic fluorescence responses were converted separately into text files using the instrument's software data export utility. Data for agonist response were normalized to the controls for basal activity (DMSO only) and 100% activation (NPS). […] AC50 values were determined from concentration-response data modeled with the standard Hill equation. NPS 1536-well FDSS assay protocol: (1) Frozen CHO-NPSR cells were thaw, washed once with fresh media and resuspended in F-12 Kaighn's media supplemented with 10 % FBS, 100 units/ml penicillin and 100 ug/ml streptomycin. Cells were plated at 3 ul/well (1200 cells) to black, clear-bottom, tissue-culture treated 1536-well plates, and then cultured at 37C, 5 % CO2 for 16 to 30 hours. (2) Add 3 ul of calcium dye (from High Performance PBX Calcium Assay Kit, BD Biosciences). The calcium dye was prepared according to the manufactory's instruction. (3) Incubation at 37C, 5 % CO2 for 60 to 120 min. (4) Load plates to FDSS-7000. The following steps were performed on FDSS-7000. (5) Record fluorescent background (Ex 480 nm, Em 520-560 nm) for 10 s. (6) Add 23 nl/well of compound in DMSO solution. The final titration for each compound was between 0.6 nM and 46 uM. Record agonist response for 210 s. (7) Add 2 ul of stimulation reagent (1X HBSS buffer, 0.1% BSA, 60 nM NPS). Record antagonist response for 140 s. Keywords: MLSMR, MLPCN, NIH Roadmap, qHTS, NCGC, NPS, Neuropeptide S Antagonists

Row | Compound | activity change, negative = inhibition | Potency
1 | Cc1nnc(NC(=O)c2cccc(S(=O)(=O)N3CCc4ccccc43)c2)s1 | 23.8% (inactive) | 
2 | O=C(NCc1ccc(F)cc1)n1cc(P(=S)(c2ccccc2)c2ccccc2)c2ccccc21 | 17.3% [at 50.9 µM] (inactive) | 
3 | COc1cccc(C2c3c(ncn(-c4ccccc4C#N)c3=N)Oc3ccc4ccccc4c32)c1 (stereo not given) |  | 4.38 µM (active)
4 | Cc1oc2c(c1C(=O)NCc1cccnc1)C(=O)c1ccccc1C2=O | 16.4% (inactive) | 
5 | Oc1ccc(N=Nc2nccs2)c(O)c1 | -0.946% (inactive) | 
6 | NC(=O)OCC(COC(N)=O)c1ccccc1 | 20.6% (inactive) | 
7 | CN(C)c1nc(=Nc2cccc(Cl)c2)ss1 | 5.52% (inactive) | 
8 | COc1ccc(C2c3c(ncn(CCCc4ccccc4)c3=N)Oc3ccc4ccccc4c32)cc1OC (stereo not given) | -76.1% [at 50.9 µM] (inactive) | 
9 | COc1cccc(C2c3c(ncn(-c4cccc(F)c4)c3=N)Oc3ccc4ccccc4c32)c1 (stereo not given) |  | 0.22 µM (active)
10 | Cc1nn(C)cc1/C=N/NC(=S)Nc1ccccc1 | 3.91% (inactive) | 
11 | CC1(C)Cc2c(c(N3CCOCC3)nc3sc4c(NCC5CCCO5)nnnc4c23)CS1 (stereo not given) | -40.4% (inactive) | 
12 | Cn1cc(P(=O)(c2ccccc2)c2ccccc2)c2ccccc21 | -17.3% [at 50.9 µM] (inactive) | 
13 | COc1ccc(C2C3=C(N=CN(CCN4CCOCC4)C3N)Oc3ccccc32)cc1OC (stereo not given) | -2.32% [at 50.9 µM] (inactive) | 
14 | COc1cccc(N2CCN(c3ncnc4c3[nH]c3ccc(F)cc34)CC2C)c1 (stereo not given) |  | 0.631 µM (active)
15 | COc1ccc(C2c3c(ncn(CCc4ccccc4)c3=N)Oc3ccc4ccccc4c32)cc1OC (stereo not given) | -81.6% [at 50.9 µM] (inactive) | 
16 | COc1cccc(C2c3c(ncn(-c4cccc(OC)c4)c3=N)Oc3ccc4ccccc4c32)c1 (stereo not given) |  | 5.52 µM (active)
17 | COc1cccc(C2c3c(ncn(Cc4cccs4)c3=N)Oc3ccc4ccccc4c32)c1 (stereo not given) |  | 3.48 µM (active)
18 | COc1cccc(C2c3c(ncn(-c4ccccc4Br)c3=N)Oc3ccc4ccccc4c32)c1 (stereo not given) |  | 5.52 µM (active)
19 | COc1cccc(C2c3c(ncn(-c4cccc(C#N)c4)c3=N)Oc3ccc4ccccc4c32)c1 (stereo not given) |  | 4.38 µM (active)
20 | Cc1cc(C)n(-c2nc(NC(C)C)nc(NC(C)C)n2)n1 | 29% (inactive) | 

Row | Compound | activity change, negative = inhibition | Potency
21 | O=C(/C=C/c1ccco1)NC(=S)Nc1nc(-c2ccc3ccccc3c2)cs1 | 4.33% (inactive) | 
22 | COc1cccc(C2c3c(ncn(-c4ccc(Br)cc4)c3=N)Oc3ccc4ccccc4c32)c1 (stereo not given) |  | 2.76 µM (active)
23 | CCSc1nc2c(c(=O)n1Cc1ccccc1)SC(C)C2 (stereo not given) | -2.84% (inactive) | 
24 | O=P(c1ccccc1)(c1ccccc1)c1cnc2ccccn12 | -12.3% [at 50.9 µM] (inactive) | 
25 | COc1ccc(C2c3c(n(CCCc4ccccc4)cnc3=N)Oc3ccc4ccccc4c32)cc1OC (stereo not given) |  | 5.52 µM (active)
26 | COc1cccc(C2c3c(ncn(-c4ccccc4SC)c3=N)Oc3ccc4ccccc4c32)c1 (stereo not given) |  | 0.438 µM (active)
27 | CC(C)Cc1nc(N2CCN(C(=O)c3ccccc3)CC2)c(C#N)c2c1CCC2 | 16% (inactive) | 
28 | CN(C)C(=S)N=Nc1[nH]c2ccccc2c1O | 15.4% (inactive) | 
29 | COc1cccc(C2c3c(ncn(-c4cccc(Br)c4)c3=N)Oc3ccc4ccccc4c32)c1 (stereo not given) |  | 4.38 µM (active)
30 | COc1cccc2sc(Nc3nc(-c4ccccn4)cs3)nc12 |  | 3.16 µM (active)
31 | COc1ccc(C2c3c(N)nc(Cc4ccccc4)nc3Oc3ccc4ccccc4c32)cc1OC (stereo not given) | -11.7% [at 50.9 µM] (inactive) | 
32 | Cc1c(P(=S)(c2ccccc2)c2ccccc2)c2ccccc2n1CCCc1ccccc1 | -2.39% [at 50.9 µM] (inactive) | 
33 | COc1ccc(C2c3c(nc(C)[nH]c3=O)Oc3ccc4ccccc4c32)cc1OC (stereo not given) | -5.17% [at 50.9 µM] (inactive) | 
34 | c1ccc(P(c2ccccc2)c2cnc3ccccn23)cc1 |  | 11 µM (active)
35 | CC1(C)O[C@@H]2C[C@H]3[C@@H]4C[C@H](F)C5=CC(=O)CC[C@]5(C)[C@H]4[C@@H](O)C[C@]3(C)[C@]2(C(=O)CO)O1 | 34.2% (inactive) | 
36 | CCCCCN1C=CC=C/C1=C\C=C(C#N)C#N | -25.1% (inactive) | 
37 | COc1ccc(C2c3ccc(OCc4ccccc4)cc3Oc3ncn(CCN4CCOCC4)c(=N)c32)cc1OC (stereo not given) | -60.5% [at 50.9 µM] (inactive) | 
38 | Cc1ccc(Nc2cc(C)nn2-c2nc(C)cc(C)n2)cc1 | 24.7% (inactive) | 
39 | COc1cccc(C2c3c(ncn(-c4ccc(NC(C)=O)cc4)c3=N)Oc3ccc4ccccc4c32)c1 (stereo not given) |  | 5.52 µM (active)
40 | CCC(C)n1c(=O)c(C(=O)Nc2ccccc2S(N)(=O)=O)c(O)c2ccccc21 (stereo not given) | -2.76% (inactive) | 
